From PubChem BioAssay (EPA / NIEHS)
Results filed as inconclusive are left out. The source made the active and inactive calls. How the source made its calls: active means hit-call score of the fitted dose curve at least 0.9, where 1 is the maximum; inconclusive means response in the unintended direction; inactive means score below 0.9.

Assays:
[1] = molecular target: human Thyroid Receptor Alpha (TRa), THRA (gene 7067) (UniProt P10827); test: NVS_NR_hTRa_Antagonist: NovaScreen (NVS) Nuclear Receptor Binding Assay for human Thyroid Receptor Alpha Antagonism (TRa) (AID 2283362);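 further: activity is loss of signal relative to DMSO baseline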
In short: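 Chemicals were first screened in duplicate at 25 uM, then actives were retested in concentration series. Binding to the extracted receptor was measured 1 h after dosing by AlphaLISA chemiluminescence, with decreased signal versus DMSO scored as activity.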

[2] = molecular target: guinea pig Sigma Receptor, Non-selective Binding, SIGMAR1 (gene 100135589) (UniProt Q60492); test: NVS_OR_gSIGMA_NonSelective: NovaScreen (NVS) Nuclear Receptor Binding Assay for guinea pig Sigma Receptor, Non-selective Binding (AID 2283367)
In short: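 Membranes from guinea pig brain incubated with radioligand and test chemical for 1 h, then filtered and scintillation-counted. Duplicate primary testing at 25 uM, with concentration-series follow-up for actives.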

Chain of guinea pig Sigma Receptor, Non-selective Binding, SIGMAR1 (gene 100135589) (Q60492 whole entry, looked up): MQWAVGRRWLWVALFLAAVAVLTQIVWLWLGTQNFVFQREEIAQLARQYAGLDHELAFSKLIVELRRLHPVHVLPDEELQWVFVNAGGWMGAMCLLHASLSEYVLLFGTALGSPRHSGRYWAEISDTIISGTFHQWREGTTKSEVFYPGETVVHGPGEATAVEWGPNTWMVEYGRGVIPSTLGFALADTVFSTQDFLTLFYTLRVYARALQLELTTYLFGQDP
Chain of human Thyroid Receptor Alpha (TRa), THRA (gene 7067) (P10827 whole entry, looked up): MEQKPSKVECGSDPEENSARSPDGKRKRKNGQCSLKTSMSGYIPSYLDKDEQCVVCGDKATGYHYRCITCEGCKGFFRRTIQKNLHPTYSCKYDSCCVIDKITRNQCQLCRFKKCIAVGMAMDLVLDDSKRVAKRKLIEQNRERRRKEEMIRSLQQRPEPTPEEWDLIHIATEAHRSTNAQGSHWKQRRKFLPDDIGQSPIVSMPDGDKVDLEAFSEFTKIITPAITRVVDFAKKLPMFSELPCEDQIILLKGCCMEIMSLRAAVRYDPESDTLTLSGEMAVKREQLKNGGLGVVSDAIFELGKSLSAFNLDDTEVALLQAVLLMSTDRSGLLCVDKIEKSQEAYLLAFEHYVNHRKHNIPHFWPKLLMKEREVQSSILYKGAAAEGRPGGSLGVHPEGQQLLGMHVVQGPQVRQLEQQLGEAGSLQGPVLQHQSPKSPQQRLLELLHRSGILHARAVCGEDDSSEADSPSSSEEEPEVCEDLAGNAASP

Compound	AC50 [1]	AC50 [2]
CCN=c1cc2oc3cc(NCC)c(C)cc3c(-c3ccccc3C(=O)OCC)c-2cc1C	38.3 µM (active)	–
CCN=C1C=CC(=C(c2ccc(N(CC)CC)cc2)c2ccc(N(CC)CC)cc2)c2ccccc21	1.15 µM (active)	–
c1ccc(C[P+](c2ccccc2)(c2ccccc2)c2ccccc2)cc1	–	4.57 µM (active)
Cc1cc(C)c(O)c(C(C)(C)C)c1	–	16.5 µM (active)
